WRN helicase inh-1 = inhibitors of human WRN helicase. WRN helicase unwinding, fluorescent forked duplex, kinetic. Potency, µM (doses to about 114 µM), without a hit: at the highest dose activity change, negative = inhibition, actives largely listed as inhibitors. 360,000 tested, 0.46% active. AID 651768; note: potency is the fitted concentration of half-maximal effect; % is set by controls: 0 for no effect and ±100 for the full control effect; nearly all actives have a fitted effect of over 55% in size
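WRN at 20 nM final was preincubated with compound for 15 min at room temperature; reaction started with 100 nM forked duplex oligonucleotide carrying fluorophore and quencher plus 2 mM ATP (final). Unwinding followed kinetically by red fluorescence (ex 525/em 598 nm).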
Pol eta inh-1 = inhibitors of human DNA polymerase eta; Q9Y253; recombinant Pol eta, fluorescent DNA replication assay; Potency, µM (titrated, usually from 114 µM), without a hit: top-dose activity change, negative = inhibition, most hits filed as inhibitors; 390,000 tested, 1.2% active; note: potency is the fitted concentration of half-maximal effect; % is set by controls: 0 for no effect and ±100 for the full control effect
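Fluorescent replication assay: 50 nM final substrate added after a 15 min room-temperature compound preincubation with 10 nM enzyme. Signal taken at 0 min and again at 10 min.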
Pol beta inh-1 = inhibitors of human DNA polymerase beta; P06746; Pol beta primer extension/strand displacement, fluorescence kinetic; Potency, µM (top dose mostly 114 µM), for the others: at the top dose activity change, negative = inhibition, usual class: inhibitors; 340,000 tested, 1.3% active; AID 485314; note: potency is the fitted concentration of half-maximal effect; % is set by controls: 0 for no effect and ±100 for the full control effect
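10 nM enzyme + cpd, 15 min RT; start with substrate 50 nM final; read 0 min and after 10 min RT. Corrected, normalized data; 4-parameter Hill curve fit.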
FEN1 inh-1 = human FEN1 inhibition; P39748; Recombinant FEN1 flap cleavage, fluorescence, 15 min; Potency, µM (highest dose often 114 µM), inactives show at the highest dose activity change, negative = inhibition, usual class: inhibitors; 390,000 tested, 0.35% active; note: potency is the fitted concentration of half-maximal effect; % is set by controls: 0 for no effect and ±100 for the full control effect; nearly all actives have a fitted effect of over 65% in size
Target sequence (P39748 whole entry, looked up): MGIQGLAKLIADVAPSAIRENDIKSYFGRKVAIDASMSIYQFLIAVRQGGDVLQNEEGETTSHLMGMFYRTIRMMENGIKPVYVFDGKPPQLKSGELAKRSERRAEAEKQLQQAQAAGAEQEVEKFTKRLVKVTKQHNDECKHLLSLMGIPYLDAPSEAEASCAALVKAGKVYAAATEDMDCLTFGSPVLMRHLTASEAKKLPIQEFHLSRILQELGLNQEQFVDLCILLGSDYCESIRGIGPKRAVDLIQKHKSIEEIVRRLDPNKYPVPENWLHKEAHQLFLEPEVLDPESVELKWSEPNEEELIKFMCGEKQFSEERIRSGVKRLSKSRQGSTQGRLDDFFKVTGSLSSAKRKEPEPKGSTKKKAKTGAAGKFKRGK
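Read-out was taken twice, immediately and after 15 min, following addition of 50 nM substrate to 10 nM FEN1 that had sat with test compound for 15 min at room temperature. Curves came from a four-parameter Hill model.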
Pol iota inh = inhibitors of human DNA polymerase iota; AID 588590; Pol iota fluorescent replication assay, 10 min; 390,000 tested, 1% active; Potency, µM (top dose mostly 115 µM), inactives show at the highest dose activity, negative = inhibition, hits mostly inhibitors; Q9UNA4; note: potency is the fitted concentration of half-maximal effect
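Pol iota at 10 nM preincubated 15 min with compounds at room temperature; reaction started with fluorescent substrate, 50 nM final. Fluorescence read kinetically at 0 and 10 min; buffer-only wells as negative control.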
POLK inh = DNA polymerase kappa (human) inhibition; Q9UBT6; purified Pol kappa, fluorescent DNA synthesis assay, 10 min; Potency, µM (series often up to 107 µM), without a hit: at the top dose activity, negative = inhibition, usual class: inhibitors; 400,000 tested, 0.53% active; AID 588579; note: potency is the fitted concentration of half-maximal effect; % is set by controls: 0 for no effect and ±100 for the full control effect
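50 nM final substrate added after 15 min RT preincubation of 10 nM Pol kappa with compound; fluorescence read at 0 and 10 min.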
Pol beta inh-2 = Validate hits inhibiting human DNA polymerase beta; shares compounds with Pol beta inh-1; 250 tested, 87% active; Potency, µM, hits mostly inhibitors; Pol beta primer extension/strand displacement, fluorescence kinetic; calls by dose curve; note: potency is the fitted concentration of half-maximal effect
Klenow counter = Klenow polymerase inhibition, pol beta selectivity check | shares compounds with Pol beta inh-1 | Klenow exo- polymerase counter-screen, fluorescent DNA substrate | activity change, negative = inhibition, % at 57.1 µM | 250 tested, under 10 active
HIV RT inh = inhibits HIV-1 reverse transcriptase in counter-screen; shares compounds with Pol beta inh-1; HIV-1 RT polymerase activity, counter-screen; activity % (negative = inhibition, positive = activation), % at 57.1 µM; 250 tested, under 10 active; AID 540301
POLB valid = validation of human DNA polymerase beta inhibitors; shares compounds with Pol beta inh-1; radiolabeled primer extension gel assay, phosphorimager; inhibition, % at 10 µM; 110 tested, 91% active; AID 540325;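 active = inhibition at 10 µM of 30% or more; inconclusive = no clear call, values can overlap the other calls; inactive = inhibition at 10 µM under 30%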
TbPGK inh = TbPGK inhibition, hit validation; shares compounds with POLK inh; TbPGK coupled GAPDH assay, Kinase-Glo luminescence; 500 tested, 79% active; Potency, µM (titrated, usually from 57.5 µM), inactives show at the highest dose activity change, negative = inhibition, usual class: inhibitors; note: potency is the fitted concentration of half-maximal effect; % is set by controls: 0 for no effect and ±100 for the full control effect; nearly all actives have a fitted effect of over 65% in size
Pol iota confirm = Human Pol iota inhibitor confirmatory assay; shares compounds with POLK inh; Pol iota primer extension, TAMRA/BHQ fluorescence; Potency, µM, usual class: inhibitors; 1,500 tested, 77% active; AID 720496; note: potency is the fitted concentration of half-maximal effect
Pol eta inh-2 = Pol eta (human) inhibition, cherry-pick confirmation; 2,600 tested, 64% active; Potency, µM, usual class: inhibitors; shares compounds with Pol eta inh-1; AID 720502; Pol eta primer extension, TAMRA/BHQ fluorescence, 10 min; note: potency is the fitted concentration of half-maximal effect
FEN1 inh-2 = FEN1 inhibition, cherry-pick retest; shares compounds with FEN1 inh-1; FEN1 flap cleavage, TAMRA/BHQ2 fluorogenic DNA substrate; Potency, µM, most hits filed as inhibitors; 880 tested, 79% active; note: potency is the fitted concentration of half-maximal effect; nearly all actives have a fitted effect of over 60% in size
WRN helicase inh-2 = WRN helicase inhibition, cherry-pick retest; shares compounds with WRN helicase inh-1; Potency, µM (series often up to 57.1 µM), for the others: top-dose activity, negative = inhibition, usual class: inhibitors; WRN helicase DNA unwinding, fluorescence kinetic; 610 tested, 63% active; note: potency is the fitted concentration of half-maximal effect; nearly all actives have a fitted effect of over 65% in size
TO displacement = DNA binding via thiazole orange displacement; 610 tested, 10% active; Potency, µM (highest dose often 57.1 µM), for the others: top-dose activity change, negative = inhibition, hits mostly inhibitors; thiazole orange DNA binding displacement, fluorescence; shares compounds with WRN helicase inh-1;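 note: drop in dye fluorescence marks compound binding to DNA; potency is the fitted concentration of half-maximal effect; % is set by controls: 0 for no effect and ±100 for the full control effect; nearly all actives have a fitted effect of over 60% in size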
BLM helicase inh = counter-screen for WRN helicase inhibitors: human BLM helicase inhibition; 610 tested, 60% active; Potency, µM (doses to about 57.1 µM), without a hit: at the highest dose activity change, negative = inhibition, hits mostly inhibitors; shares compounds with WRN helicase inh-1; Recombinant BLM helicase DNA unwinding, red fluorescence; note: potency is the fitted concentration of half-maximal effect; nearly all actives have a fitted effect of over 60% in size
The depositor's hits bear a star; [ ] = dose if it differs, or a comment. In the library only some 2.4% were active in any assay of this set; here they are far more common. Unless noted, calls come from the whole dose curve; as a rule, active = well fitted curve in the direction sought with a large enough effect; inconclusive = small, poorly fitted or top-dose-only effect, or another doubt; inactive = no such curve, though single readings can be large; an effect the other way counts as inactive or inconclusive.

How did CNC(=O)COC(=O)c1cc(-c2ccco2)nc2ccccc12 do in these assays?
WRN helicase inh-1: 79µM*; Pol eta inh-1: 11µM*; Pol beta inh-1: 3.5µM*; FEN1 inh-1: 50µM*; Pol iota inh: inconclusive; POLK inh: 25µM*; Pol beta inh-2: 28*; Klenow counter: -38; HIV RT inh: inconclusive; POLB valid: 100*; Pol iota confirm: 21*; Pol eta inh-2: 19*; FEN1 inh-2: inconclusive; WRN helicase inh-2: 15µM*; TO displacement: -29%; BLM helicase inh: 4.8µM*

How did COc1ccccc1N1CCN(c2ncnc3c2c(-c2ccccc2)cn3-c2cccc(C)c2)CC1 do in these assays?
Pol eta inh-1: -16%; Pol beta inh-1: -13%; FEN1 inh-1: -5%; Pol iota inh: -9%; POLK inh: -1%[60.1 µM]

How did Cc1c(Cc2ccccc2)c(=O)oc2c(O)c(O)ccc12 do in these assays?
WRN helicase inh-1: 28µM*; Pol eta inh-1: inconclusive; Pol beta inh-1: 13µM*; FEN1 inh-1: inconclusive; Pol iota inh: 8.9µM*; POLK inh: inconclusive; Pol beta inh-2: 5*; Klenow counter: -27; HIV RT inh: 40; WRN helicase inh-2: 6.8µM*; TO displacement: -17%; BLM helicase inh: 6.8µM*

What do the screens show for `O=C1CC(=O)N(Cc2ccco2)C(=O)N1`?
WRN helicase inh-1: 25µM*; Pol eta inh-1: 3.5µM*; Pol beta inh-1: 8.9µM*; FEN1 inh-1: 28µM*; Pol iota inh: 3.2µM*; POLK inh: 8.9µM*; TbPGK inh: 0.92µM*; Pol iota confirm: 3.4*; Pol eta inh-2: 5.4*; FEN1 inh-2: 24*; WRN helicase inh-2: 7.6µM*; TO displacement: 30%; BLM helicase inh: 4.3µM*

Results for O=C(CSc1n[nH]c(-c2ccccc2)n1)c1ccc(O)c(O)c1 ?
WRN helicase inh-1: 16µM*; Pol eta inh-1: 40µM*; Pol beta inh-1: 16µM*; FEN1 inh-1: -1%; Pol iota inh: 18µM*; POLK inh: 25µM*; Pol beta inh-2: 32*; Klenow counter: -28; HIV RT inh: inconclusive; POLB valid: 25; WRN helicase inh-2: 19µM*; TO displacement: -2%; BLM helicase inh: 19µM*

What do the screens show for `CC(C(=O)O)N1C(=O)/C(=C/C=C/c2ccco2)SC1=S` (centres undefined)?
WRN helicase inh-1: 2.4µM*; Pol eta inh-1: 0.79µM*; Pol beta inh-1: 1.3µM*; FEN1 inh-1: 7.9µM*; Pol iota inh: 0.79µM*; POLK inh: 1.3µM*; TbPGK inh: 2.9µM*; Pol iota confirm: 1.9*; Pol eta inh-2: 1.3*; FEN1 inh-2: 15*; WRN helicase inh-2: 0.54µM*; TO displacement: -11%; BLM helicase inh: 0.96µM*

How did O=C(N/N=C/c1ccco1)c1ccc(N2CCCC2=O)cc1 do in these assays?
WRN helicase inh-1: -14%; Pol eta inh-1: inconclusive; Pol beta inh-1: inconclusive; FEN1 inh-1: -6%; Pol iota inh: inconclusive; POLK inh: -11%

Results for CCOC(=O)c1cccc(NC(=O)CC2C(=O)N(c3ccccc3)C(=O)N2Cc2ccco2)c1 (centres undefined) ?
Pol eta inh-1: -11%; Pol beta inh-1: 15%; FEN1 inh-1: -2%; Pol iota inh: 20%; POLK inh: -15%

What do the screens show for `O=C1C(=O)N(C2CCN(C(=O)c3ccc(Cl)cc3)CC2)CCN1Cc1ccc(F)cc1`?
Pol eta inh-1: -20%; Pol beta inh-1: 1%; FEN1 inh-1: 13%; Pol iota inh: 15%; POLK inh: 5%

What do the screens show for `Cc1ccc(NC(=O)CN2C(=O)N/C(=C/c3ccccc3OCc3cccc(C(=O)O)c3)C2=O)cc1`?
WRN helicase inh-1: 50µM*; Pol eta inh-1: 25µM*; Pol beta inh-1: 35µM*; FEN1 inh-1: 71µM*; Pol iota inh: 20µM*; POLK inh: inconclusive; TbPGK inh: 16µM*; Pol iota confirm: 42*; Pol eta inh-2: inconclusive; FEN1 inh-2: 76*

What do the screens show for `Cc1ccc(-c2cc(-c3ccco3)c(C#N)c(=O)[nH]2)cc1`?
WRN helicase inh-1: 32µM*; Pol eta inh-1: 28µM*; Pol beta inh-1: 11µM*; FEN1 inh-1: inconclusive; Pol iota inh: inconclusive; POLK inh: inconclusive; Pol beta inh-2: 22*; Klenow counter: -28; HIV RT inh: -5; POLB valid: 96*; Pol iota confirm: 21*; Pol eta inh-2: 15*; FEN1 inh-2: 67*

Results for NC(=O)CC[C@@H]1NC(=O)[C@H](CO)NC(=O)c2cc([N+](=O)[O-])cc(I)c2OCC[C@@H](C(N)=O)NC1=O ?
WRN helicase inh-1: -4%; Pol eta inh-1: -7%; Pol beta inh-1: -1%; FEN1 inh-1: -4%; Pol iota inh: 17%; POLK inh: -17%
